# Sampled rows, rich in hits. Any-hit rate of the full collection: about 19%.
# HT1080-NT tox – kills 2HG-producing HT-1080-NT fibrosarcoma cells; 360,000 tested, 1.6% active; HT-1080-NT fibrosarcoma viability, CellTiter-Glo ATP luminescence, 48 h; Potency, µM (highest dose often 46.1 µM), for inactives: top-dose activity, negative = less viability, usual class: cytotoxic;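 also: NT is the 2HG producing partner of a matched IDH1 knockdown line; potency is read from the fitted curve at half-maximal effect; 0% = DMSO-treated cells and -100% = media-only wells without cells; nearly all actives have a fitted effect of over 55% in size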
#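 Luminescent CellTiter-Glo readout after 48 hours of compound exposure at 37 degrees C defined viability of HT-1080-NT cells. Activity was normalized to DMSO wells and cell-free media wells; concentration-response curves were fitted and assigned curve classes.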
# TDP1 cell noCPT – qHTS for Inhibitors of human tyrosyl-DNA phosphodiesterase 1 (TDP1): qHTS in cells in absence of CPT. DT40 Tdp1-/- hTDP1 cells, no CPT, ATP luminescence, 48 h. Potency, µM (top dose mostly 46.2 µM), for inactives: at the highest dose activity change, negative = growth inhibition, usual class: inhibitors. 420,000 tested, 15% active. AID 686978, 2013; also: potency is read from the fitted curve at half-maximal effect; nearly all actives have a fitted effect of over 55% in size
#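 Compound effects on proliferation are scored in DT40 Tdp1-/-;hTDP1 cells in the absence of CPT. ATP levels (CellTiter-Glo luminescence) are recorded after a ≥48 hr, 37 °C incubation.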
# DT40 TDP1 CPT – DT40-hTDP1 cell growth loss with CPT. chicken DT40 Tdp1-/-;hTDP1 cells + 20 nM CPT, ATP luminescence, 48 h. AID 686979. 420,000 tested, 12% active. Potency, µM (highest dose often 46.2 µM), for inactives: at the top dose activity change, negative = growth inhibition, most hits filed as inhibitors; also: potency is read from the fitted curve at half-maximal effect; nearly all actives have a fitted effect of over 55% in size
#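 Chicken DT40 Tdp1-/- cells complemented with human TDP1, 400 cells/well, exposed to compounds plus 20 nM camptothecin for at least 48 h at 37 C; viability read as ATP content by CellTiter-Glo luminescence.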
# IL1B secr inh – inhibitors of inflammasome signaling (IL-1 beta secretion). THP-1 LPS/ATP IL-1B secretion, AlphaLISA, 16 h; stronger effect = lower value. activity change, % at 57.5 µM. 360,000 tested, 4.7% active; in the data active = activity change below about -50%; inconclusive = mostly about -30% to -49%
#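 THP-1 cells pretreated 1 hr with compounds (up to 57.5 uM final), then stimulated with LPS (250 ng/mL final) plus ATP (1.25 mM final); secreted IL-1B measured by AlphaLISA after 16 hr, decreased signal indicating inhibition.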
# HT1080 IDH1KD tx – toxicity to HT-1080 IDH1 knockdown cells (counter line); 360,000 tested, 2% active; AID 686971; Potency, µM (series often up to 46.1 µM), for the others: at the highest dose activity, negative = toxicity, hits mostly cytotoxic; HT-1080 IDH1 knockdown viability, ATP luminescence, 48 h;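 also: potency is read from the fitted curve at half-maximal effect; 0% = DMSO wells and -100% = cell-free medium wells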
#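 Cytotoxicity counter-line: IDH1KD HT-1080, 48 h, CellTiter-Glo. Curves classed by r2, magnitude and activity.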
# ELG1 DNA repair – inhibitors of ELG1-dependent DNA repair in HEK293T cells; HEK293T ELG1-luciferase reporter, luminescence, 16 h; DNA damage induced by 5-fluorouridine; Potency, µM (series often up to 46.1 µM), inactives show at the top dose activity change, negative = inhibition, hits mostly inhibitors; 330,000 tested, 2.3% active; AID 504467; also: potency is read from the fitted curve at half-maximal effect; nearly all actives have a fitted effect of over 55% in size
#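 Quantitative HTS, concentration-response format. 2,000 cells/well co-treated with 5-fluorouridine and compound, 16 hr in 5% CO2 at 37 °C; ONE-Glo luminescence read after 30 min.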
# * hit, by the source's call; ? = inconclusive; / = no result shown; [ ] = remark or other dose. Unless noted, calls follow the shape of the dose curve; as a rule, active = well fitted curve in the direction sought with a large enough effect; inconclusive = small, poorly fitted or top-dose-only effect, or another doubt; inactive = no such curve, though single readings can be large; an effect the other way counts as inactive or inconclusive. Unless noted, % is scaled to controls: 0 for no effect and ±100 for the full control effect.
SMILES,HT1080-NT tox,TDP1 cell noCPT,DT40 TDP1 CPT,IL1B secr inh,HT1080 IDH1KD tx,ELG1 DNA repair
CC(C)C(=O)Nc1ccc2c(c1)C(=O)NC2=O,3%,-11%,11%,7,2%,11%
O=S1(=O)C[C@@H](N2CCCC2)[C@H](COCc2ccccc2)N1,21%,13%,-27%,4,12%,/
COc1ccc(CC(N)c2csc(NC(=O)NCCc3ccc(OC)c(OC)c3)n2)cc1 (centres undefined),?,?,18µM*,?,?,/
c1ccc(CNc2ncnc3ccc(-c4cccnc4)cc23)cc1,/,16µM*,15µM*,/,/,/
Cc1ccc(CSC2=NCCN2C(=O)c2ccco2)cc1,2%,-23%,-3%,-9,5%,11%
O=C(O)/C=C/c1ccc(OCc2cccc(F)c2)cc1,-1%,?,?,-3,2%,?
CCCCCCCCCCCCCCCCCCN(CCCCCCCCCCCCCCCCCC)c1ccc(C=O)cc1,/,1%,9%,/,/,/
COc1ccc(-c2noc(N3CCC(C(=O)Nc4ccc(OC)cc4OC)CC3)n2)cc1,9%,?,?,-14,5%,13µM*
CCN(CC)S(=O)(=O)c1ccc(C(=O)N2CCN(C(=O)c3ccco3)CC2)cc1,7%[9.24 µM],-2%,-7%,2,4%,-14%
O=c1cc(-c2ccccc2Cl)oc2c(NS(=O)(=O)c3cc(Cl)cc(Cl)c3O)ccc(O)c12,3.3µM*,12µM*,9.2µM*,2,?,?
CCCC12CN3CC(C)(CN(C1)C3c1cccs1)C2=O (centres undefined),10%,-13%,10%,8,5%,1%
C[C@]12CC[C@@H]3c4ccc(O)cc4[C@@H](O)C[C@H]3[C@@H]1CC[C@@H]2O,/,/,/,/,/,12%
COc1cc(C(=O)NC(=S)NNC(=O)c2cnccn2)cc(OC)c1OC,?,?,?,11,15µM*,?
CCOc1ccc(C(=O)c2cn(CC(=O)Nc3ccc(Cl)cc3)c3cc4c(cc3c2=O)OCCO4)cc1,/,6.5µM*,?,/,/,/
Cc1cccc(C)c1-n1nnnc1SCc1nc(N)nc(N(C)C)n1,?,2.1µM*,2.3µM*,21,?,/
COc1cc2cc(C(=O)Nc3ccc4c(c3)OCCO4)[nH]c2cc1OC,10%,?,18%,-10,18%,?
CCOc1ccc(N)c(SSc2cc(OCC)ccc2N)c1,?,5.2µM*,2.6µM*,0,?,?
Cn1c(=O)c2c(nc3n(-c4ccc(O)cc4)c(-c4ccc(Br)cc4)cn23)n(C)c1=O,/,-6%,-11%,/,/,/
Clc1c2c(nc3ccccc13)CCC2,5%,2%,-23%,-10,1%,11%
O=C(NC1CC(=O)N(c2ccc(Cl)cc2)C1)C1CC1 (centres undefined),8%,5%,5%,-14,-1%,14%
O=C1C2C(c3cccc(/C=C/c4ccccc4)c3)CC=CC2C(c2ccc(C(F)(F)F)cc2)N1Cc1ccccc1 (centres undefined),-6%,?,15µM*,53,-3%,-3%
COc1cc2c(cc1N)-c1ccc(N)cc1C2=O,3%,16µM*,?,-64*,-3%,/
CCC(=O)Nc1cccc(C(=O)c2ccc(C)c(C)c2)c1,8%,21µM*,-29%,?,-3%,12%
O=C(COc1ccc(Br)cc1Cl)N1CCN(c2ccccn2)CC1,21%,-7%,-1%,-11,26%,-4%
C=CC[C@@H](Cc1ccc(F)cc1)C(=O)OC[C@@H]1CCCN1C(=O)[C@@H](CC=C)CC(=O)N(CCO)Cc1ccccc1,?,15µM*,?,?,?,?
SMILES,HT1080-NT tox,TDP1 cell noCPT,DT40 TDP1 CPT,IL1B secr inh,HT1080 IDH1KD tx,ELG1 DNA repair
COc1ccc(OC)c(NC(=O)C2CCCN(S(=O)(=O)c3cccc4nsnc34)C2)c1 (centres undefined),-6%,16µM*,16µM*,-2,?,21µM*
C=CCOc1ccc(/C=N/NC(=O)c2cc3c(OC)cc(OC)cc3[nH]2)cc1,?,26µM*,?,-18,?,?
NS(=O)(=O)c1cc(C(=O)OCC(=O)N2CCc3ccccc3C2)ccc1Cl,-1%,-15%,-17%,26,-6%,8%
C=C1C(=O)O[C@H]2[C@H]1[C@H](OC(=O)/C(C)=C\C)C[C@]1(CO1)[C@@H]1[C@H](OC(C)=O)C=C(C)[C@]21O,5%,13µM*,12µM*,-104*,?,/
CCCCC(NC(C)=O)c1nc2ccccc2n1CCC (centres undefined),-3%,5.8µM*,?,16,-4%,-27%
O=C(CSc1nc(-c2ccccc2)no1)N1CCN(c2ccc(F)cc2)CC1,/,-22%,-23%,/,/,/
CCCn1c(=O)c2sccc2n2c(CCCC(=O)Nc3ccccc3OCC)nnc12,/,-10%,-2%,/,/,/
COC(=O)N1CCc2c(sc(NC(=O)C3=COCCO3)c2C#N)C1,4.6µM*,0.92µM*,1.3µM*,4,3.7µM*,?
CC(CNC(=O)C1CCN(S(=O)(=O)c2ccc3c(ccn3C)c2)CC1)c1ccccc1 (centres undefined),/,-4%,-23%,/,/,/
C[C@H]1C[C@]2(O[C@@H]2C)C(=O)O[C@@H]2CCN(C)C/C=C(/COC(=O)[C@]1(C)O)C2=O,/,4%,-5%,/,/,/
